# This excerpt belongs to a sample that is enriched for the strongest signals.
# Key:
# Experiment in all cases: glycan array binding signal (z-score within array); higher = stronger binding
# Settings in all cases: glycan notation: IUPAC condensed, linker removed
# [1] = target: Fuc(a1-2)Gal(b1-3)GalNAc(a1-3)[Fuc(a1-2)]Gal(b1-4)Glc
# How it was run: (§1)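 Glycan array data were curated from 3228 arrays in the Consortium for Functional Glycomics database and kept only where the protein sequence was available. Glycan names were converted to IUPAC-condensed notation, and columns mapping to the same glycan were averaged. The binding signal is a within-array Z-score, averaged across arrays of the same protein sequence at different concentrations or buffers and across linkers. Negative Z-scores can be read as non-binding.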
# [2] = target: Fuc(a1-2)Gal(b1-3)GalNAc(a1-3)[Fuc(a1-2)]Gal(b1-4)GlcNAc
# How it was run: as §1
# [3] = target: Fuc(a1-2)Gal(b1-3)GalNAc(b1-4)[Neu5Ac(a2-3)]Gal(b1-4)Glc
# How it was run: as §1
# [4] = target: Fuc(a1-2)Gal(b1-3)GlcNAc(b1-3)[Fuc(a1-2)Gal(b1-3)GlcNAc(b1-6)]GalNAc
# How it was run: as §1
# [5] = target: Fuc(a1-2)Gal(b1-4)GlcNAc(b1-2)[Fuc(a1-2)Gal(b1-4)GlcNAc(b1-4)]Man(a1-3)[Fuc(a1-2)Gal(b1-4)GlcNAc(b1-2)Man(a1-6)]Man(b1-4)GlcNAc(b1-4)GlcNAc
# How it was run: as §1
# [6] = target: Fuc(a1-2)Gal(b1-4)GlcNAc(b1-3)Gal(b1-4)GlcNAc(b1-2)Man(a1-3)[Fuc(a1-2)Gal(b1-4)GlcNAc(b1-3)Gal(b1-4)GlcNAc(b1-2)Man(a1-6)]Man(b1-4)GlcNAc(b1-4)GlcNAc
# How it was run: as §1
# [7] = target: Fuc(a1-2)Gal(b1-4)GlcNAc6S
# How it was run: as §1
# [8] = target: Fuc(a1-2)Gal(b1-4)[Fuc(a1-3)]GlcNAc(b1-2)[Fuc(a1-2)Gal(b1-4)[Fuc(a1-3)]GlcNAc(b1-4)]Man(a1-3)[Fuc(a1-2)Gal(b1-4)[Fuc(a1-3)]GlcNAc(b1-2)Man(a1-6)]Man(b1-4)GlcNAc(b1-4)GlcNAc
# How it was run: as §1
# [9] = target: Fuc(a1-2)[Gal(a1-3)]Gal(b1-3)GalNAc
# How it was run: as §1
# [10] = target: Fuc(a1-2)[Gal(a1-3)]Gal(b1-4)[Fuc(a1-3)]GlcNAc
# How it was run: as §1
# [11] = target: Fuc(a1-3)[Gal(b1-4)]GlcNAc(b1-3)Gal(b1-3)[Fuc(a1-4)]GlcNAc
# How it was run: as §1
# [12] = target: Gal(a1-3)Gal(b1-3)GlcNAc
# How it was run: as §1
# [13] = target: Gal(a1-3)GalNAc
# How it was run: as §1
# [14] = target: Gal(b1-3)GalNAc(a1-3)[Fuc(a1-2)]Gal(b1-4)Glc
# How it was run: as §1
# [15] = target: Gal(b1-3)GalNAc(a1-3)[Fuc(a1-2)]Gal(b1-4)GlcNAc
# How it was run: as §1
# [16] = target: Gal(b1-3)GlcNAc(b1-3)Gal(b1-4)[Fuc(a1-3)]GlcNAc
# How it was run: as §1
# [17] = target: Gal(b1-3)GlcNAc(b1-6)GalNAc
# How it was run: as §1
# [18] = target: Gal(b1-4)Glc6S
# How it was run: as §1
# [19] = target: Gal(b1-4)GlcNAc(b1-2)Man(a1-6)[GlcNAc(b1-2)Man(a1-3)]Man(b1-4)GlcNAc(b1-4)GlcNAc
# How it was run: as §1
# [20] = target: Gal(b1-4)GlcNAc(b1-2)[Gal(b1-4)GlcNAc(b1-4)]Man(a1-3)[GlcNAc(b1-4)][Gal(b1-4)GlcNAc(b1-2)Man(a1-6)]Man(b1-4)GlcNAc(b1-4)GlcNAc
# How it was run: as §1
# [21] = target: Gal(b1-4)GlcNAc(b1-3)Gal(b1-4)GlcNAc(b1-2)Man(a1-3)[Gal(b1-4)GlcNAc(b1-3)Gal(b1-4)GlcNAc(b1-2)Man(a1-6)]Man(b1-4)GlcNAc(b1-4)GlcNAc
# How it was run: as §1
# [22] = target: Gal(b1-4)GlcNAc(b1-3)Gal(b1-4)GlcNAc(b1-3)[Gal(b1-4)GlcNAc(b1-3)Gal(b1-4)GlcNAc(b1-6)]GalNAc
# How it was run: as §1
# [23] = target: Gal(b1-4)GlcNAc6P
# How it was run: as §1
# [24] = target: Gal3S(b1-3)GalNAc
# How it was run: as §1
# [25] = target: Gal3S4S(b1-4)GlcNAc
# How it was run: as §1
# [26] = target: GalNAc(a1-3)Gal
# How it was run: as §1
# [27] = target: GalNAc(b1-3)GalNAc
# How it was run: as §1
# [28] = target: GlcNAc(b1-2)Man(a1-3)[GlcNAc(b1-2)Man(a1-6)]Man(b1-4)GlcNAc(b1-4)GlcNAc
# How it was run: as §1
# [29] = target: GlcNAc(b1-2)Man(a1-3)[GlcNAc(b1-4)][GlcNAc(b1-2)Man(a1-6)]Man(b1-4)GlcNAc(b1-4)GlcNAc
# How it was run: as §1
# [30] = target: GlcNAc(b1-2)[GlcNAc(b1-4)]Man(a1-3)[GlcNAc(b1-4)][GlcNAc(b1-2)[GlcNAc(b1-6)]Man(a1-6)]Man(b1-4)GlcNAc(b1-4)[Fuc(a1-6)]GlcNAc
# How it was run: as §1
# [31] = target: GlcNAc(b1-3)Gal(b1-4)GlcNAc(b1-3)Gal(b1-4)GlcNAc(b1-2)Man(a1-3)[GlcNAc(b1-3)Gal(b1-4)GlcNAc(b1-3)Gal(b1-4)GlcNAc(b1-2)Man(a1-6)]Man(b1-4)GlcNAc(b1-4)[Fuc(a1-6)]GlcNAc
# How it was run: as §1
# [32] = target: GlcNAc(b1-3)Gal(b1-4)GlcNAc(b1-6)[GlcNAc(b1-3)Gal(b1-3)]GalNAc
# How it was run: as §1
# [33] = target: GlcNAc(b1-4)GlcNAc(b1-4)GlcNAc
# How it was run: as §1
# [34] = target: Kdn(a2-3)Gal(b1-3)GalNAc
# How it was run: as §1
# [35] = target: Kdn(a2-6)Gal(b1-4)GlcNAc
# How it was run: as §1
# [36] = target: Man(a1-2)Man(a1-3)[Man(a1-2)Man(a1-6)]Man(a1-6)[Man(a1-2)Man(a1-2)Man(a1-3)]Man(b1-4)GlcNAc(b1-4)GlcNAc
# How it was run: as §1
# [37] = target: Man(a1-3)[Man(a1-6)]Man(a1-6)[Man(a1-2)Man(a1-3)]Man(b1-4)GlcNAc(b1-4)GlcNAc
# How it was run: as §1
# [38] = target: Neu5Ac(a2-3)Gal(b1-4)GlcNAc(b1-3)Gal(b1-4)GlcNAc(b1-2)Man(a1-3)[Neu5Ac(a2-3)Gal(b1-4)GlcNAc(b1-3)Gal(b1-4)GlcNAc(b1-2)Man(a1-6)]Man(b1-4)GlcNAc(b1-4)GlcNAc
# How it was run: as §1
# [39] = target: Neu5Ac(a2-3)Gal(b1-4)GlcNAc(b1-3)Gal(b1-4)GlcNAc(b1-3)Gal(b1-4)GlcNAc(b1-2)Man(a1-3)[Neu5Ac(a2-3)Gal(b1-4)GlcNAc(b1-3)Gal(b1-4)GlcNAc(b1-3)Gal(b1-4)GlcNAc(b1-2)Man(a1-6)]GalNAc
# How it was run: as §1
# [40] = target: Neu5Ac(a2-3)Gal(b1-4)GlcNAc(b1-3)Gal(b1-4)GlcNAc(b1-3)[Neu5Ac(a2-3)Gal(b1-4)GlcNAc(b1-3)Gal(b1-4)GlcNAc(b1-6)]GalNAc
# How it was run: as §1
# [41] = target: Neu5Ac(a2-3)GalNAc(b1-4)GlcNAc
# How it was run: as §1
# [42] = target: Neu5Ac(a2-3)[GalNAc(b1-4)]Gal(b1-4)Glc
# How it was run: as §1
# [43] = target: Neu5Ac(a2-3)[GalNAc(b1-4)]Gal(b1-4)GlcNAc(b1-3)GalNAc
# How it was run: as §1
# [44] = target: Neu5Ac(a2-6)Gal(b1-4)GlcNAc(b1-3)Gal(b1-4)GlcNAc(b1-3)GalNAc
# How it was run: as §1
# [45] = target: Neu5Ac(a2-6)Gal(b1-4)GlcNAc(b1-3)Gal(b1-4)GlcNAc(b1-3)[Neu5Ac(a2-6)Gal(b1-4)GlcNAc(b1-3)Gal(b1-4)GlcNAc(b1-6)]GalNAc
# How it was run: as §1
# [46] = target: Neu5Ac(a2-6)Gal(b1-4)GlcNAc(b1-6)[Gal(b1-3)GlcNAc(b1-3)]Gal(b1-4)Glc
# How it was run: as §1
# [47] = target: Neu5Ac(a2-6)GlcNAc(b1-4)GlcNAc
# How it was run: as §1
# [48] = target: Neu5Ac(a2-8)Neu5Ac(a2-3)Gal(b1-4)Glc
# How it was run: as §1
# [49] = target: Neu5Ac(a2-8)Neu5Ac(a2-8)Neu5Ac
# How it was run: as §1
# [50] = target: Neu5Ac(b1-6)GalNAc
# How it was run: as §1
binder,measurement,setting,value
"ABA (Agaricus bisporus), Q00022 (protein) MTYTISIRVYQTTPKGFFRPVERTNWKYANGGTWDEVRGEYVLTMGGSGTSGSLRFVSSDTDESFVATFGVHNYKRWCDIVTNLTNEQTALVINQEYYGVPIRDQARENQLTSYNVANAKGRRFAIEYTVTEGDNLKANLIIG",glycan array binding signal (z-score),[1],-0.201
same,glycan array binding signal (z-score),[2],0.475
same,glycan array binding signal (z-score),[3],-0.192
same,glycan array binding signal (z-score),[4],-0.172
same,glycan array binding signal (z-score),[5],-0.048
same,glycan array binding signal (z-score),[6],-0.157
same,glycan array binding signal (z-score),[7],-0.289
same,glycan array binding signal (z-score),[8],0.231
same,glycan array binding signal (z-score),[9],-0.239
same,glycan array binding signal (z-score),[10],-0.155
same,glycan array binding signal (z-score),[11],-0.058
same,glycan array binding signal (z-score),[12],-0.192
same,glycan array binding signal (z-score),[13],-0.118
same,glycan array binding signal (z-score),[14],3.56
same,glycan array binding signal (z-score),[15],3.27
same,glycan array binding signal (z-score),[16],-0.245
same,glycan array binding signal (z-score),[17],-0.25
same,glycan array binding signal (z-score),[18],-0.203
same,glycan array binding signal (z-score),[19],2.81
same,glycan array binding signal (z-score),[20],-0.25
same,glycan array binding signal (z-score),[21],2.52
same,glycan array binding signal (z-score),[22],1.8
same,glycan array binding signal (z-score),[23],-0.104
same,glycan array binding signal (z-score),[24],2.46
same,glycan array binding signal (z-score),[25],-0.254
same,glycan array binding signal (z-score),[26],-0.234
same,glycan array binding signal (z-score),[27],0.071
same,glycan array binding signal (z-score),[28],5.72
same,glycan array binding signal (z-score),[29],2.54
same,glycan array binding signal (z-score),[30],-0.287
same,glycan array binding signal (z-score),[31],1.39
same,glycan array binding signal (z-score),[32],2.74
same,glycan array binding signal (z-score),[33],-0.093
same,glycan array binding signal (z-score),[34],0.099
same,glycan array binding signal (z-score),[35],-0.239
same,glycan array binding signal (z-score),[36],0.46
same,glycan array binding signal (z-score),[37],2.82
same,glycan array binding signal (z-score),[38],2.72
same,glycan array binding signal (z-score),[39],2.8
same,glycan array binding signal (z-score),[40],0
same,glycan array binding signal (z-score),[41],-0.276
same,glycan array binding signal (z-score),[42],-0.249
same,glycan array binding signal (z-score),[43],1.31
same,glycan array binding signal (z-score),[44],-0.201
same,glycan array binding signal (z-score),[45],2.26
same,glycan array binding signal (z-score),[46],-0.255
same,glycan array binding signal (z-score),[47],-0.229
same,glycan array binding signal (z-score),[48],-0.267
same,glycan array binding signal (z-score),[49],-0.247
same,glycan array binding signal (z-score),[50],-0.191
